# IP6K1 inh = IP6K1 kinase inhibition. Q92551. IP6K1 kinase, ADP-Glo luminescence, 2 h; hits give low values. activity change, % (series mostly up to about 58 µM). 140,000 tested, 0.81% active. AID 1645851; in the data active = activity change below about -25%
#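 ADP-Glo luminescence measures ADP made by human IP6K1 during a 2 h RT reaction with ATP/IP6 (mix at 1.3 mM/130 uM); top library doses 57.5 and 19.1 uM final.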
# HEK293 viab = reduces viability of HEK-293 SNCA reporter cells; Potency, µM (highest dose often 57.1 µM), for the others: at the highest dose activity change, negative = cytotoxicity, most hits filed as cytotoxic; HEK-293-SNCA-luc viability, GF-AFC fluorescence, 24 h; 150,000 tested, 0.12% active;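 also: potency is read from the fitted curve at half-maximal effect; 0% = DMSO-treated cells and -100% = medium-only wells without cells; nearly all actives have a fitted effect of over 30% in size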
#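 Cytotoxicity counterscreen: after 24 h compound treatment of genome-edited SNCA-luciferase HEK-293 cells, live-cell protease substrate GF-AFC read by fluorescence after 30 min; activity scaled between DMSO (0%) and medium-only (-100%), curves Hill-fitted.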
# Luciferase inh = inhibitors of firefly (Photinus pyralis) luciferase; P08659; purified P. pyralis luciferase, luminescence, biochemical; Potency, µM (top dose mostly 115 µM), actives largely listed as inhibitors; 76,000 tested, 2.5% active; also: potency is read from the fitted curve at half-maximal effect; nearly all actives have a fitted effect of over 65% in size
# Target sequence (P08659 whole entry, looked up): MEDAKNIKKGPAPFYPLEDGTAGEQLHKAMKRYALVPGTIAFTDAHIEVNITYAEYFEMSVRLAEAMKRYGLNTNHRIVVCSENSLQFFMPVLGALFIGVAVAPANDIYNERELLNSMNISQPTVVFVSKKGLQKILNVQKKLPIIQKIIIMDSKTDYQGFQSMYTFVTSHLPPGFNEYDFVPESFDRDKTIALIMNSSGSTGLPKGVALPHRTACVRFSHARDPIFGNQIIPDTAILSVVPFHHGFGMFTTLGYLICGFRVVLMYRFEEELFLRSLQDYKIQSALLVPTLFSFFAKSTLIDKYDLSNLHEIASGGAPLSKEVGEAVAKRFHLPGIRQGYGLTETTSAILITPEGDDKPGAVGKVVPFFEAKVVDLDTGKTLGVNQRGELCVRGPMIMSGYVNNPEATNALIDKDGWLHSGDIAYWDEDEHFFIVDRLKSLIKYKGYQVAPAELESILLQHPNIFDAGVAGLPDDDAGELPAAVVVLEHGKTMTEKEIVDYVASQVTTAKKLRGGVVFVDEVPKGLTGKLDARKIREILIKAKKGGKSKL
#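 Luminescence read by CCD imaging after purified firefly luciferase (10nM final) was added to substrate buffer holding 10uM D-luciferin and 10uM ATP, pH 7.5, pre-dosed with compound.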
# HEK293 tox = kills HEK 293 cells; 94,000 tested, 6.6% active; HEK 293 viability, ATP luminescence (CellTiter-Glo), 48-72 h; Potency, µM (top dose mostly 115 µM), for inactives: top-dose activity change, negative = cytotoxicity, most hits filed as inhibitors; AID 1345083; also: potency is read from the fitted curve at half-maximal effect; nearly all actives have a fitted effect of over 60% in size
#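 Viability of HEK 293 cells, plated at 250 cells/well, was judged by cellular ATP after compound treatment for 48 or 72 hr. Luminescence was imaged 10 min after CellTiter-Glo addition at room temperature.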
# 3T3 cytotox = cytotoxic compounds in NIH 3T3 cells | Potency, µM (doses to about 96.7 µM), for inactives: at the top dose activity change, negative = cytotoxicity, actives largely listed as inhibitors | 94,000 tested, 4.3% active | NIH 3T3 viability, CellTiter-Glo ATP luminescence, 48-72 h; also: potency is read from the fitted curve at half-maximal effect; nearly all actives have a fitted effect of over 55% in size
#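 Mouse fibroblast NIH 3T3 cells, 400 per well, received compound via pintool and were incubated for 48 or 72 hr prior to CellTiter-Glo ATP luminescence measurement.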
# SNCA expr inh = inhibitors of alpha-synuclein (SNCA) gene expression | Potency, µM (top dose mostly 57.2 µM), for inactives: at the highest dose activity change, negative = inhibition, most hits filed as inhibitors | 140,000 tested, 0.17% active | HEK-293 SNCA-luciferase knock-in, luminescence, 24 h | AID 1671194;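 also: potency is read from the fitted curve at half-maximal effect; plate controls were DMSO cells for no effect and cell-free wells for full effect; nearly all actives have a fitted effect of over 45% in size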
# Starred values were filed as active, the others as inactive; i = inactive; ? = inconclusive; / = no result given; [ ] = another dose, or the depositor's remark. Hits are enriched below; roughly 7.3% of the tested compounds scored in any of these assays. Unless noted, calls follow the shape of the dose curve; as a rule, active = well fitted curve in the direction sought with a large enough effect; inconclusive = small, poorly fitted or top-dose-only effect, or another doubt; inactive = no such curve, though single readings can be large; an effect the other way counts as inactive or inconclusive. Unless noted, % is scaled to controls: 0 for no effect and ±100 for the full control effect.
SMILES,IP6K1 inh,HEK293 viab,Luciferase inh,HEK293 tox,3T3 cytotox,SNCA expr inh
CCC(CC)c1cc([C@H]2CN3CC[C@H]2C[C@@H]3CNC(=O)CSCC(=O)O)nc(-c2ccncc2)n1,3,5%,i,?,?,-12%
COc1cc2c(cc1CCc1ccccc1)N(C(=O)C(C)C)CC21CCN(C(C)=O)CC1,5,?,i,89µM*,-98%[138 µM],?
CCOC(=O)[C@H]1CN(C(=O)/C=C/c2ccccc2)[C@]2(C)C(=O)N(CCOC(C)=O)c3ccccc3[C@H]12,0,6%[23.9 µM],/,-27%[57.5 µM],?,-9%[25.6 µM]
C=C[C@H]1CN2CC[C@H]1C[C@@H]2CNC(=O)Nc1cc(OC)cc(OC)c1,-2,2%[87.6 µM],i,-5%[172 µM],?,2%[87.6 µM]
C#C[C@H]1CN2CC[C@H]1C[C@@H]2CNC(=O)Nc1ccc(Oc2ccccc2)cc1,10,-5%[87.6 µM],i,40µM*,40µM*,-22%[87.6 µM]
COc1ccc(-c2cc([C@H]3CN4CC[C@H]3C[C@@H]4CNC(=O)Nc3ccccc3)n(C)n2)cc1,-1,-3%,i,?,79µM*,-6%
Cn1nc(-c2ccc3ccccc3c2)cc1[C@H]1CN2CC[C@H]1C[C@@H]2CNC(=O)c1cccs1,-8,-11%,?,20µM*,25µM*,-20%
COc1ccc(CC(=O)N2CCN(Cc3ccccc3-c3cccnc3)CC2)cc1,11,10%[12.5 µM],/,?,?,3%
CNc1ccc2oc(C[C@H]3O[C@@]4(CC[C@H]3C)O[C@H]([C@H](C)C(=O)c3ccc[nH]3)[C@H](C)C[C@H]4C)nc2c1C(=O)O,/,?,/,/,/,28µM*
COc1cc2c(cc1Oc1ccccc1)NC(=O)C21CCN(C(=O)c2cccnc2)CC1,-10,-17%[87.6 µM],i,56µM*,?,?
COc1cc2c(cc1OCc1ccccc1)NC(=O)C21CCN(Cc2nccn2C)CC1,-14,-5%[87.6 µM],?,?,?,58%[87.6 µM]
CN(C)c1ccc(C(=O)NC[C@H]2C[C@@H]3CCN2C[C@@H]3CN(C)c2ccccc2)cc1,-6,-5%[87.6 µM],i,?,?,15%[87.6 µM]
Cc1ccc(C(=O)NC[C@H]2C[C@@H]3CCN2C[C@@H]3c2cc(-c3ccccc3)nn2C)cc1,-13,-1%[87.6 µM],i,?,?,?
CC(=O)c1cn(C[C@H]2CC3CCN2C[C@@H]3C(=O)NC(C)C)nn1 (some centres undefined),-1,6%[87.6 µM],i,i,1%[174 µM],0%[87.6 µM]
O=C1NCCCCCCN(Cc2cccnc2)[C@H]2CCC[C@@H]12,9,-3%,i,-12%,?,?
CC[C@H]1CN2CC[C@H]1C[C@@H]2CNC(=O)c1ccc(-c2ccccc2)cc1,15,6%[87.6 µM],i,89µM*,?,-17%[87.6 µM]
COc1cc2c(cc1CCc1ccccc1)N(C(=O)C1CCC(C)CC1)CC21CCN(C(C)=O)CC1 (centres undefined),2,-27%,i,40µM*,32µM*,?
O=C(C1CCCCC1)N1C[C@@H]2C[C@H](C1)c1c(/C=C/c3ccc(Cl)cc3)ccc(=O)n1C2,18,-29%,i,-13%,-4%,8%
Cc1nc(-c2ccc(N(C)C)cc2)cc([C@H]2CN3CC[C@H]2C[C@@H]3CNC(=O)NC(C)C)n1,-12,-21%[87.6 µM],i,?,89µM*,1%[87.6 µM]
CN(C[C@H]1CN2CC[C@H]1C[C@@H]2CNC(=O)c1ccc(C(F)(F)F)cc1)c1ccccc1,-5,-12%[87.6 µM],i,28µM*,45µM*,-25%[87.6 µM]
CC(C)NC(=O)OC[C@H]1C[C@@H]2CCN1C[C@@H]2c1cc(C2CCCC2)nc(-c2ccncc2)n1,-1,-17%,i,22µM*,28µM*,?
O=C(c1ccoc1)N1[C@H]2CC[C@@H]1c1cnc(-c3ccccc3)nc1C2,29,-5%,i,?,?,4%
COc1cncc(CN2CCC3(CC2)C(=O)Nc2cc(OC4CCCC4)c(OC)cc23)c1,-12,?,i,?,?,-22%[87.6 µM]
Cc1nc(-c2ccco2)cc([C@H]2CN3CC[C@H]2C[C@@H]3CNC(=O)Cc2cccs2)n1,7,0%[87.6 µM],i,?,?,20%[87.6 µM]
COc1cc2c(cc1Oc1ccccc1)NC(=O)C21CCN(CCC(C)C)CC1,-19,-18%[87.6 µM],i,?,?,-14%[87.6 µM]
SMILES,IP6K1 inh,HEK293 viab,Luciferase inh,HEK293 tox,3T3 cytotox,SNCA expr inh
COc1cc2c(cc1OC1CCCC1)NC(=O)C21CCN(Cc2cccnc2)CC1,-18,-16%[87.6 µM],i,100µM*,?,-28%[87.6 µM]
Cc1ccc(-c2ccccc2CN2CCN(C(=O)Cc3ccccn3)CC2)cc1Cl,-6,4%[12.5 µM],/,?,25µM*,?
CC(=O)c1cccc(NC(=O)OC[C@H]2C[C@@H]3CCN2C[C@@H]3c2cc(C3CCCC3)nc(C)n2)c1,-9,-22%,i,14µM*,?,?
Cn1nc(C2CCCC2)cc1[C@H]1CN2CC[C@H]1C[C@@H]2CNS(=O)(=O)c1ccccc1,-7,1%[87.6 µM],i,100µM*,112µM*,11%[87.6 µM]
C=C[C@H]1CN2CC[C@H]1C[C@@H]2CNC(=O)c1cc(OC)c(OC)c(OC)c1,8,-15%[87.6 µM],i,?,45µM*,-2%[87.6 µM]
COc1ccc(NC(=O)NC[C@H]2C[C@@H]3CCN2C[C@@H]3c2cc(-c3ccccc3)nn2C)cc1,-5,9%,i,28µM*,?,24%
Cn1nc(-c2ccc3ccccc3c2)cc1[C@H]1CN2CC[C@H]1C[C@@H]2CNC(=O)Nc1ccccc1,0,-6%,i,?,20µM*,6%
COc1cc2c(cc1OC1CCCC1)NC(=O)C21CCN(c2ccc(C#N)cn2)CC1,-8,9%[87.6 µM],i,?,?,4%[87.6 µM]
CC(=O)c1ccc(NC(=O)OC[C@H]2C[C@@H]3CCN2C[C@@H]3c2cc(C3CCCC3)nc(-c3ccncc3)n2)cc1,9,-5%,i,32µM*,22µM*,-17%
CC(C)CC(=O)N1CCC2(CC1)c1nccn1-c1ccccc1CN2C,9,6%,i,-1%,-9%,4%
COc1ccc(C(=O)NC[C@H]2C[C@@H]3CCN2C[C@@H]3c2cc(-c3ccc4ccccc4c3)nn2C)cc1,-7,?,i,18µM*,?,?
COCC(=O)N1CCC2(CC1)C(=O)Nc1cc(Oc3ccccc3)c(OC)cc12,-2,11%[87.6 µM],i,?,-26%[138 µM],-12%[87.6 µM]
Cc1ccsc1C(=O)N1CCC2(CC1)NCc1ccccc1-n1ccnc12,17,-2%,i,-17%,28µM*,-7%
CN1CCN2C(=O)N(Cc3cccnc3)C[C@H]2C1,2,10%[87.6 µM],i,-17%[230 µM],-5%[174 µM],3%[87.6 µM]

# Assay outcomes deposited in PubChem BioAssay by National Center for Advancing Translational Sciences (NCATS).
